# Source: PubChem BioAssay (NCATS)
# Results filed as inconclusive are left out. Unmarked numbers belong to inactive results. The source made the active and inactive calls. The call rests on the fitted dose curve.
# Test: Natriuretic polypeptide receptor (hNpr1) antagonism - Pilot counterscreen GloSensor control cell line (AID 1347045)
# Settings: HEK293 cGMP GloSensor cells, SNP-stimulated luminescence, 20 min; series mostly up to 38.3 µM; activity change, negative = inhibition: at the top concentration
# Protocol: F. Fan, B. F. Binkowski, B. L. Butler, P. F. Stecha, M. K. Lewis, K. V. Wood, Novel genetically encoded biosensors using firefly luciferase. ACS Chem Biol 3, 346-351 (2008).
# PROTOCOL TABLE (as described by Inglese J, Shamu CE and Guy RK. 2007)
# SEQUENCE No. (e.g., 1, 2, 3, etc.); […] (e.g., Cells, Incubation, Reagent, etc.); VALUE and DESCRIPTION.
# 1. Cells. Seed 1500 HEK293 cGMP-sensor cells per well in 4uL into Greiner 1536-well white/solid bottom high base, TC plates.
# 2. Incubation. Incubate plated cells at 37C in 5% CO2, 95% RH overnight.
# 3. Reagent. Add 1uL per well GloSensor reagent from Promega (2% final concentration) or CO2 independent media vehicle control to respective columns of Greiner 1536-well plates.
# 4. Incubation. Incubate plated cells at room temperature for 2 h, protect from light.
# 5. Compounds. Library compounds and DMSO vehicle control added at 23nL per well, transferred by Pin Tool.
# 6. Incubation. Incubate plated cells for 30 min. at room temperature, protect from light.
# 7. Detector. GloSensor baseline pre-read luminescence measured using CCD-based camera (Viewlux).
# 8. Compound. Add 1uL of sodium nitroprusside (SNP) to 50 uM final concentration to stimulate soluble guanylyl cyclase (GC) or CO2 independent media as vehicle control.
# 9. Incubation. Incubate treated cells at room temperature for 20 min., protect from light.
# 10. Detector. GloSensor post-SNP luminescence measured using CCD-based camera (Viewlux).
# NOTES (numbers refer to Sequence numbers above; values are from representative experiments)
# 1. HEK293 cells expressing GIP/pGS-40F were grown to 85-95% confluence (48-72 h) in T175 culture flasks (CO2 independent media supplemented with 10% FBS, 1% Pen/Strep antibiotics, and 1 ug/mL puromycin). Trypsinize and harvest cells from T175 culture flasks and filter through 40 um cell strainer. Cells counted with Invitrogen Countess (30,000,000 - 50,000,000 cells/flask).
# 2. Cells incubated for 24 h. at 37C in 95% RH incubator with metal lid having gas-exchange holes.
# 3. Prepare GloSensor Reagent (Promega): Reconstitute GloSensor luciferase substrate by adding 8.2mL Hepes buffer to 250mg substrate, mix well, protect from light and stored at -80C. Prepare a fresh 12% GloSensor solution in CO2 independent supplemented plating media (see above). Mix well and store at ambient temperature, protected from light. 1uL 12% GloSensor Luciferase Reagent added (2% final concentration) to respective columns of 9 x 1536-well Greiner plate with BioRaptr, 1uL CO2 independent plating media added to respective columns as vehicle control with BioRaptr.
# 4. Cells incubated for 2 h. at ambient temperature, protected from light with metal lid having gas-exchange holes.
# 5. 23nL of LOPAC128 library compounds (7 plates) or DMSO vehicle control transferred to 9 Greiner white/solid bottom high base, TC plates in 7 interplate 1:5 titrations (see Yasgar, A. et al. 2008) with Pintool. Two of the 9 plates are DMSO-only in compound field at beginning and end of compound library-treated plates.
# 6. Cells incubated for 30-50 min. at ambient temperature protected from light with metal lid having gas-exchange holes.
# 7. Read GloSensor + Antagonist/Compound baseline Luminescence on the ViewLux [Exposure, 30 s; Gain, High; Speed, Slow; Binning, 2X]
# 8. SNP solution prepared at 500 mM (in H2O) stock concentration. From this a working dilution was prepared at 300 uM in CO2 Independent media. 1uL of 300 uM SNP (50 uM final concentration) or CO2 Independent media vehicle control dispensed into respective columns of 9 x Greiner 1536-well white/solid bottom, tissue culture plates with BioRaptr.
# 9. Cells incubated for 20 min. at ambient temperature, protected from light with metal lid having gas-exchange holes.
# 10. Read final luminescence on the ViewLux. [Exposure, 30 s; Gain, High; Speed, Slow; Binning, 2X.]
# […]
# On the % scale 0 is the no-effect control and ±100 the full control effect; potency means the concentration at half of the fitted maximal effect.
SMILES,"activity change, negative = inhibition [%]",Potency
CCCN(CCC)[C@H]1CCc2c(F)ccc(O)c2C1,3.63,
CP(=O)(O)C1=CCNCC1,-1.63,
N[C@@H](Cn1ccc(=O)[nH]c1=O)C(=O)O,-2.39,
NCC(CP(=O)(O)O)c1ccc(Cl)cc1 (stereo not given),12,
COc1ccc2c(c1)/C(=C/c1cnc[nH]1)C(=O)N2,40.9,
C[C@@H]1[C@@H]2Cc3ccc(O)cc3[C@@]1(C)CCN2CC1CC1,2.99,
COc1cc(CC(C)N)c(OC)cc1I (stereo not given),2.78,
C[N+]1(C)CCN(c2ccccc2)CC1,0.565,
NC(=O)c1ccc(OCC(O)CN2CC=C(c3ccc(F)cc3)CC2)cc1 (stereo not given),-3.32,
CCN1C[C@@]2(COC)C3[C@@H](OC)C4[C@@H]1C3([C@@H]1C[C@]3(O)[C@H](OC(=O)c5ccccc5)[C@@H]1[C@]4(OC(C)=O)[C@@H](O)[C@@H]3OC)[C@H](OC)C[C@H]2O,3.15,
C[C@@H]1O[C@H](C[N+](C)(C)C)CS1,-1.69,
COc1ccc2[nH]c3c(c2c1)CCNC3,-0.661,
NCCc1c[nH]c2ccc(C(N)=O)cc12,9.29,
N[C@@H](CCl)C(=O)O,-8.72,
C[N+](C)(C)CC#CCOC(=O)Nc1cccc(Cl)c1,8.69,
C[N+]1(C)CCOC(O)(c2ccc(-c3ccc(C4(O)C[N+](C)(C)CCO4)cc3)cc2)C1 (stereo not given),-1.71,
CC(C)(C)c1cc(C=C(C#N)C#N)cc(C(C)(C)C)c1O,,0.131 µM (active)
CCOC(=O)c1ncn2c1[C@@H]1CCCN1C(=O)c1cc(OC)ccc1-2,36.9,
NNC(=O)c1ccc(O)cc1,8.87,
CCCN(CCC)CCc1c[nH]c2ccc(C(N)=O)cc12,13.9,

SMILES,"activity change, negative = inhibition [%]",Potency
NCC(O)c1cc(O)c(O)cc1F (stereo not given),0.416,
N#CCCN,5.51,
C/C(O)=C(\C#N)C(=O)Nc1cc(Br)ccc1Br,5.33,
OC1CCCCC1N1CCC(c2ccccc2)CC1 (stereo not given),5.49,
CCCN(CCC)C1CCc2cccc(O)c2C1 (stereo not given),-4.27,
CC(=O)OCC1=C(C(=O)O)N2C(=O)[C@@H](NC(=O)CCC[C@@H](N)C(=O)O)[C@H]2SC1,-2.58,
CCCN1CCC[C@@H](c2cccc(O)c2)C1,3.56,
Cc1c2ccncc2c(C)c2c1[nH]c1ccccc12,3.79,
COc1ccc2c(c1)C13CCCCC1C(C2)N(C)CC3 (stereo not given),-0.204,
N[C@@]1(C(=O)O)CC[C@@H](C(=O)O)C1,-4.72,
CC(C)(O)[C@@H]1C2OC(=O)[C@@H]1[C@]1(O)C[C@H]3O[C@]34C(=O)O[C@H]2[C@]14C (tested in a mixture with another compound),2.79,
CN1CC[C@@]2(C)c3cc(OC(=O)Nc4ccccc4)ccc3N(C)[C@@H]12,-0.501,
NNC(N)=O,2.98,
O=C(O)c1cc[c]([Hg][Cl])cc1,4.32,
CC(N)Cc1c[nH]c2ccc(OCc3cccs3)cc12 (stereo not given),8,
C#CCN[C@H](C)Cc1ccccc1,-3.42,
CCCn1c(C)c(C(=O)c2ccc3ccccc3c2)c2ccccc21,2.28,
COc1ccc2c(c1)[C@@]13CCCC[C@H]1[C@@H](C2)NCC3,3.06,
C[C@H](Cc1ccc2c(c1)OC(C(=O)O)(C(=O)O)O2)NC[C@H](O)c1cccc(Cl)c1,0.859,
NCCc1ccc(S(=O)(=O)F)cc1,-3.91,
